Compound activity (PubChem)
HCV inh – qHTS Assay for Inhibitors of Hepatitis C Virus (HCV). Potency, µM (series often up to 41.8 µM), usual class: inhibitors. AID 651820, 2012. Huh7.5.1 HCVcc-Cre infection, luciferase reporter, 44 h. 340,000 tested, 3.4% active
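Compounds are dispensed onto cells plated 4 h earlier at 1,000 per well, with HCVcc-Cre virus (about 0.5 moi) added next. Following 44 h of culture, luminescent signal is measured for 15 sec after 15 min with substrate at room temperature.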
Pf growth 96h – Primary qHTS for delayed death inhibitors of the malarial parasite plastid, 96 hour incubation. P. falciparum luciferase reporter growth, 96 h. Potency, µM (highest dose often 28.7 µM), most hits filed as inhibitors. 320,000 tested, 6.9% active
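Two-generation exposure (96 h) targets delayed-death phenotype. Reporter parasites carrying integrated firefly luciferase, in red cells at 2% hematocrit and 0.05% parasitemia final, kept at 37 C, 5% CO2; luminescence loss indicates inhibition.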
HCMV inh – qHTS Assay for inhibitors of the human cytomegalovirus (HCMV); activity change, negative = inhibition, % at 57.5 µM; HFF cells, HCMV-luciferase reporter, 72 h; active compounds read low; 410,000 tested, 4.5% active; AID 1259415, 2018; in the data active means activity change below about -60%; inconclusive means no clear call, values can overlap the other calls; inactive means above about -39%
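HFF cells seeded 16 h at 37C, treated with compounds, infected with luciferase-reporter HCMV at MOI 1 PFU/cell; luciferase read at 72 h post infection, normalized to buffer-only and Salinomycin controls.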
Pf growth 48h – Primary qHTS for delayed death inhibitors of the malarial parasite plastid, 48 hour incubation; P. falciparum luciferase growth in erythrocytes, 48 h; 310,000 tested, 5.9% active; Potency, µM (series often up to 28.7 µM), hits mostly inhibitors; AID 504832, 2011
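Read-out is firefly luciferase luminescence from an integrated reporter in P. falciparum, so falling signal marks reduced parasite growth. Infected erythrocytes were at 2% hematocrit and 0.1% parasitemia (final) in Albumax-supplemented RPMI 1640.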
Hits are given with their value; 0 = inactive; ? = inconclusive; - = no result given; [ ] = remark or other dose. Rows were chosen to be rich in hits. Some 13% of all compounds tested hit in one or more screens of this group. Unless noted, the call rests on the fitted dose curve; in most records, active means well fitted inhibition curve with a large enough effect; inconclusive means small, poorly fitted or top-dose-only effect, or another doubt; inactive means no such curve, though single readings can be large or run the other way.

SMILES	HCV inh	Pf growth 96h	HCMV inh	Pf growth 48h
CC1CCCC(C)N1C(=O)COC(=O)C12CC3CC(CC(Cl)(C3)C1)C2 (stereo unspecified)	0	?	-63	?
Cc1ccc(C)c(N2CCN(CC(=O)Nc3ccc([N+](=O)[O-])cc3C(=O)Nc3ccccc3F)CC2)c1	0	2.3µM	0	?
COc1ccc(C(=O)NCC(c2ccco2)N2CCc3ccccc32)c(OC)c1 (stereo unspecified)	?	13µM	0	12µM
COc1cc(/C=C/c2ccc3cccc(O)c3n2)cc(Cl)c1OC	?	3.7µM	0	0[0.00184 µM]
CCOc1ncccc1C(=O)OCC(=O)Nc1ccc(C)c(S(=O)(=O)N(C)C)c1	0	0	0	0
CN(Cc1ccccc1)c1ccc2cc(S(=O)(=O)N3CCCCC3)ccc2n1	-	-	0	-
CCCCN(C)CCNC(=O)CCNC(=O)Cn1ccc2ccccc2c1=O	0	0	0	0
CCC1C(=O)CC(c2ccc([N+](=O)[O-])cc2)NC1c1ccc([N+](=O)[O-])cc1 (stereo unspecified)	0	0	0	13µM
O=C(NCc1ccccc1Cl)c1ccc(Cn2c(=O)c3cccn3c3cccnc32)cc1	-	-	0	-
Cc1nn(CC(=O)NCc2ccccc2Cl)c(=O)c2cccn12	-	-	0	-
COc1ccc(NC(=O)C2C3CCC4C(CCC32)C4(Cl)Cl)cc1 (stereo unspecified)	0	5.2µM	0	0
O=C(N/N=C/c1ccoc1)c1ccc(Cl)cc1	0	?	-75	2.6µM
COc1cc(Br)cc(/C=C/c2ccc3cccc(O)c3n2)c1OC	0	0	0	?
CNC(=O)c1ccc2c(c1)N=C(C)c1cc(C)ccc1S2	-	-	0	-
COC1CCCCC1Nc1ccc(C)c(C)c1 (stereo unspecified)	0	2.1µM	0	0
CC(CN1CCN(C)CC1)OC(=O)c1ccc(F)cc1 (stereo unspecified)	0	0	-71	0
COc1ccc(CCNC(=O)Cn2nnc(-c3cccc(C(F)(F)F)c3)n2)cc1OC	-	-	0	-
CC(=O)Nc1ccc(N(C(=O)Cn2nnc3ccccc32)C(C(=O)NCc2ccccc2)c2ccc(C)cc2)cc1 (stereo unspecified)	-	-	0	-
C[C@H]1Cn2cnc(C(=O)N3CCN(C(=O)OC(C)(C)C)CC3)c2C(=O)N1	-	-	0	-
CC(=O)Nc1cccc(Oc2nc(-c3ccccn3)nc3ccccc23)c1	?	?	-61	?
CCc1ccc(C2CC(=O)Nc3cc4c(cc32)OCO4)cc1 (stereo unspecified)	-	-	0	-
Cc1cc2oc(C(=O)N(Cc3ccc(N(C)C)cc3)CC3CCCO3)c(C)c2cc1Cl (stereo unspecified)	-	-	0	-
COc1ccccc1-n1c(SC(C)C(=O)NCC2CCCO2)nc2cc(Cl)ccc2c1=O (stereo unspecified)	?	?	0	13µM
COc1ccccc1NC(=O)CC1Sc2ccc(C(F)(F)F)cc2NC1=O (stereo unspecified)	-	-	0	-
CN1C(=O)/C(=C/c2cccn2-c2ccc3ccccc3c2)C(=O)NC1=S	0	0	-105	0
SMILES	HCV inh	Pf growth 96h	HCMV inh	Pf growth 48h
COc1ccc(OC)c(/C=C/c2nc3ccccc3c(=O)n2-c2ccc(F)c(Cl)c2)c1	-	-	0	-
Cn1c(SCC(=O)Nc2nc3ccccc3s2)nnc1-c1ccccc1	0	0	0	-
COc1cc(/C(C)=N/NC(=O)c2ccc(CSc3nncn3C)cc2)cc(OC)c1OC	0	13µM	0	0
CC(C)(C)N1C(=O)[C@H]2[C@@H](c3ccc(Br)cc3)N3C(=O)N(c4cccc(F)c4)C(=O)[C@@]3(Cc3ccccc3)[C@H]2C1=O	?	4.65µM	0	5.22µM
Cc1cccc(-c2noc(-c3ccc(NCc4cccnc4)c([N+](=O)[O-])c3)n2)c1	-	-	0	-
CCc1ccccc1NC(=O)c1cnc2sc(N3CCCC3)nn2c1=O	-	-	0	-
Cc1nc2ccccn2c1-c1ccnn1S(=O)(=O)c1ccc(F)cc1	?	?	-94	?
O=C(c1ccccc1)N1CCN(c2ccccc2)CC1	0	-	0	-
Cc1nc2c(C(=O)NCc3ccc4c(c3)OCO4)cnn2c(C)c1Cc1ccc(F)cc1Cl	0	13.1µM	0	?
Cc1ccc(NC(=O)CSc2nnc(-c3cc4occc4n3C)n2-c2ccccc2C)c(C)c1	-	-	0	-
Cc1ccc(N2C(=O)N3[C@H](c4ccc(Br)cc4)[C@@H]4C(=O)N(C(C)(C)C)C(=O)[C@@H]4[C@]3(C)C2=O)cc1	?	?	-85.4	0
CC(Sc1nccn1C)C(=O)Nc1ccccc1C#N (stereo unspecified)	-	-	0	-
CCN(CC)C(=O)Cn1c(=O)n(-c2ccc(Cl)cc2)c(=O)c2c3c(sc21)CCC3	-	-	0	-
COc1ccc(-c2nncnn2)cc1	0	6.6µM	-	?
Cc1ccccc1Cc1c(C)nc2c(C(=O)NCc3ccc4c(c3)OCO4)cnn2c1C	-	?	0	?
O=[N+]([O-])c1cc(-c2nnc(N3CCOCC3)c3ccccc23)ccc1N1CCOCC1	?	0	0	0[5.75 µM]
O=c1[nH]c(=O)n(-c2ccc(F)cc2)c2c1C(C(F)(F)F)(C(F)(F)F)N=C(c1ccc(F)cc1)N2	13µM	12µM	-99	?
CC(=O)c1c(N2CCN(c3ccc(F)cc3)CC2)nc(=S)n(Cc2ccccc2)c1C	?	0	-68	?
O=C(NCCc1nc2ccccc2n1Cc1ccccc1)c1ccco1	-	-	0	-
CN(C)c1ccc(-c2noc(C3CCN(C(=O)Nc4ccc(Cl)cc4)CC3)n2)cc1	?	?	0	?
Cc1cc(C)cc(C(=O)N2CCN(c3ccccn3)CC2)c1	0	11.7µM	0	0
CCCCC(=O)NC(c1ccc(Cl)cc1Cl)c1ccc2cccnc2c1O (stereo unspecified)	?	0	-104	1.9µM
COc1cc2c(cc1NC(=O)COc1cc(C)ccc1C)oc1ccccc12	-	-	0	-
Nc1c(N(Cc2ccco2)C(=O)c2ccc(Cl)cc2)c(=O)[nH]c(=O)n1Cc1ccccc1	0	0	-71	?
Cc1cccc(N2C(=O)CS(=O)(=O)C23C(=O)N(C)c2ccccc23)c1 (stereo unspecified)	-	-	0	-
SMILES	HCV inh	Pf growth 96h	HCMV inh	Pf growth 48h
CCS(=O)(=O)N1CC(=O)N(c2cccc(Cl)c2)C(C)(C(=O)NC2CCCCCC2)C1 (stereo unspecified)	-	-	0	-
CN1/C(=C/C(=S)NC(=O)C2(C)CC2(Cl)Cl)C(C)(C)c2ccccc21 (stereo unspecified)	?	?	-69	?
COc1ccc(Nc2ccc(S(=O)(=O)N3CCCCC3)cc2[N+](=O)[O-])cc1OC	?	13.1µM	?	?
N#Cc1ccc(C2=NC(C(F)(F)F)(C(F)(F)F)c3c(n(Cc4ccco4)c(=O)[nH]c3=O)N2)cc1	0	?	-85	?
CCCOc1ccc(N2CC(C(=O)Nc3cccc(Cl)c3Cl)CC2=O)cc1 (stereo unspecified)	-	-	-87.5	-
Cc1ccc2oc(C(=O)NCC(c3ccco3)N3CCCC3)c(C)c2c1 (stereo unspecified)	32µM	?	0	0
Cc1ccc(NC(=O)NCc2cccn2Cc2ccccc2)c(C)c1	-	-	0	-
CC(=O)Nc1nonc1-c1nnc(SCc2ccc(Cl)cc2)n1C	-	-	0	-
